# Source: PubChem BioAssay
# Records with an inconclusive call do not appear. Calls of active or inactive are those of the source.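 How the source made its calls, unless noted: active means inhibition above 50%, about 3 SD of the validation set; inactive means the rest.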
# Tests used:
# [1] = rapamycin-like changes in RPL19A-GFP expression – cell-based, S. cerevisiae, multiplex flow cytometry, primary screen (AID 1862; in the data active means percent of DMSO control GFP below about 86%;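 further: lower values mimic rapamycin by blocking the RPL19A rise seen in DMSO cells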); details: S. cerevisiae RPL19A-GFP strain, flow cytometry fluorescence, 3 h; at 10 µM; stronger effect = lower value
# [2] = TOR pathway GLN3 branch reporter MEP2-GFP changes – S. cerevisiae, multiplex flow cytometry, primary screen (AID 1867;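 active means GFP response, as percent of the DMSO control, above the screen-wide mean plus 3 SD, about 139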;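 further: median GFP channel fluorescence of barcode-gated MEP2-GFP cells measured by flow cytometry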); details: S. cerevisiae MEP2-GFP strain, 3 h, at 10 µM, stronger effect = higher value, 100% means same as DMSO wells
# [3] = TOR pathway RTG branch CIT2 reporter changes – S. cerevisiae, GFP fusion, multiplex flow cytometry, primary screen (AID 1870;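 active means percent response above a set limit, the screen-wide mean plus 3 SD, cut at about 130% in these data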;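 further: barcoded CIT2-GFP strain pooled with four other GFP strains with rapamycin as positive control; median GFP fluorescence per well over plate mean of DMSO wells so 100% = DMSO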); details: S. cerevisiae CIT2-GFP expression, 3 h, at 10 µM, stronger effect = higher value
# [4] = TOR pathway LAP4-GFP level changes – S. cerevisiae, multiplex flow cytometry, primary screen (AID 1873;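 active means GFP signal, as percent of the solvent control, above the screen mean plus 3 SD, about 149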); details: S. cerevisiae LAP4-GFP expression, 3 h, at 10 µM, stronger effect = higher value
# [5] = yeast AGP1-GFP level changes, GLN3 branch – cell-based, multiplex flow cytometry, S. cerevisiae, primary screen (AID 1887;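 active means GFP signal above the screen-wide mean plus 3 SD, that is over about 124.5% of the solvent control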;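 further: AGP1-GFP fusion strain of S. cerevisiae within a five-strain barcoded multiplex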); details: 3 h, at 10 µM, stronger effect = higher value
# [6] = reduced mouse 2C T cell binding to pMHC/ICAM-1 vesicles – MLPCN validation set, flow cytometry, LFA-1/ICAM-1 modulator project, pilot screen (AID 2523;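 active means response below a set limit, under 55% cells CD8-positive and vesicle-bound, and CD8 cells' 90th-percentile brightness under 279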;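 on vesicle binding response: mean PE anti-B7-1 fluorescence of CD8+ cells relative to row control; 100% = QL9-loaded vesicles with DMSO vehicle in the same plate row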); details: 2C mouse CD8+ T cells, at 7 µM, stronger effect = lower value; double positive events: measured here: CD8+/vesicle+ event percentage
# [7] = target: Integrin beta-1 (Homo sapiens) + Integrin alpha-4 (Homo sapiens) (UniProt P13612+P05556); assay: alpha4beta1 integrin LIBS antibody binding reduction – U937 cells, HUTS-21 mAb, flow cytometry, validation set, VLA-4 allosteric modulator project, pilot screen (AID 2674); details: HUTS-21 LIBS mAb binding, at 6.7 µM, stronger effect = higher value, binding induced by LDV ligand;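 further: antibody binding induced by the VLA-4 ligand LDV present at three times its Kd; 0% = LDV ligand with antibody and no compound and 100% = antibody without LDV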
# [8] = calorie-restriction mimetic ROS inhibitors, yeast – validation compound set, pilot screen (AID 2706;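 active means superoxide response below 65% of plate, a cut near 3 SD across the whole screen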;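 further: yeast exposed to compound for one week at 30 degrees C before staining; 100% = mean of all compound wells on the same plate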); details: S. cerevisiae aging, superoxide DHE fluorescence; at 10 µM; stronger effect = lower value
# [9] = target: Beta-adrenergic receptor kinase 1 (Homo sapiens) (UniProt P25098); assay: GRK2 binders displacing RNA aptamer, biochemical, validation, human GRK2, bead flow cytometry (AID 488806;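 active means aptamer binding inhibition above 30%, about 3 SD of noise from non-fluorescent compounds; inactive means inhibition at or below 30%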); details: bead-bound GRK2, FAM-aptamer displacement, at 10 µM, stronger effect = higher value
# [10] = target: Beta-2 adrenergic receptor (Homo sapiens) (UniProt P07550); assay: agonist-induced loss of surface beta2AR – cell-based, FAP fluorogen, flow cytometry, validation set, pilot screen (AID 504459;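 active means percent response above 42, roughly 3 SD of non-fluorescent test compounds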;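 further: agonist-driven loss of surface beta2AR via internalization measured by FAP dye flow cytometry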); details: Am2.2-beta2AR cells, at 10 µM, stronger effect = higher value
# [11] = target: AP-2 complex subunit beta (Homo sapiens) (UniProt P63010); assay: beta-arrestin/AP2 interaction blockers – biochemical, validation set, GST-AP2 beads, flow cytometry, pilot screen (AID 504541;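 active means inhibition above 54%, about 3 SD of non-fluorescent compounds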;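 further: AP2 carries R879A mutation and is captured from E. coli lysate; bead-bound FITC arrestin peptide fluorescence measuring arrestin peptide binding to AP2; 0% = DMSO wells and 100% = excess unlabeled arrestin peptide control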); details: FITC arrestin peptide, at 10 µM, stronger effect = higher value, AP2 beta2 appendage fragment, R879A mutant
# [12] = cytosolic pH regulators acting via V-ATPase – S. cerevisiae, pHLuorin, HTS validation (AID 504600; in the data active means response above about 15%;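 further: plate controls were DMSO for no effect and reference compound for full effect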); details: V-ATPase proton transport, at 10 µM, stronger effect = higher value
# [13] = tested on: anti-desmoglein-3 scFv antibody binding to human DSG3; assay: blockers of pathogenic pemphigus antibody–desmoglein-3 binding – biochemical, validation compound set, bead-based, flow cytometry, pilot screen (AID 588368;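 active means binding below the plate cutoff, the plate median minus 3 SD, with a reading above zero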;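 further: signal is the median channel fluorescence of bead-bound GFP antibody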); details: Protein G beads, DSG3-Fc, scFv-GFP binding, at 10 µM, stronger effect = lower value
# [14] = Nile Red efflux blockade in pump-expressing yeast – validation compound set, multiplex, phenotypic, pilot screen (AID 588506;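 active means efflux inhibition above 0.42, the validation set average plus 4 SD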;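 further: Nile Red retained in cells so higher fluorescence means more efflux inhibition; 0 = negative control wells and 1 = enniatin B 25 µM full block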); details: S. cerevisiae pump-expressing triplex, Nile Red efflux flow cytometry; at 10 µM; stronger effect = higher value; the pumps come from Candida albicans
# [15] = target: ATP-binding cassette sub-family B member 6 (Homo sapiens) (UniProt Q9NP58); assay: blockers of ABCB6-driven porphyrin uptake – K562-ABCB6 cells, flow cytometry, validation set, pilot screen (AID 588550;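 active means inhibition above the screen-wide mean plus 3 SD, about 51%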;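 further: 0% = DMSO wells and 100% = benzethonium chloride 70 µM positive control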); details: K562-ABCB6 porphyrin accumulation, 1 h, at 10 µM, stronger effect = higher value
# [16] = AML differentiation inducers, ER-HoxA9 marrow cells – cell-based, GFP/MAC1 double positive, flow cytometry, validation set, primary screen (AID 588685;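 active means differentiation response of at least 50%, scaled between solvent and reference control, from cells with both markers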;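 further: compound exposure lasts four days before antibody staining and flow analysis; 0% = DMSO wells and 100% = 5 µM fulvestrant positive control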); details: stronger effect = higher value, normalized: vehicle 0, fulvestrant 100
# Integrin beta-1 (Homo sapiens) + Integrin alpha-4 (Homo sapiens), sequence (P05556 whole entry, looked up): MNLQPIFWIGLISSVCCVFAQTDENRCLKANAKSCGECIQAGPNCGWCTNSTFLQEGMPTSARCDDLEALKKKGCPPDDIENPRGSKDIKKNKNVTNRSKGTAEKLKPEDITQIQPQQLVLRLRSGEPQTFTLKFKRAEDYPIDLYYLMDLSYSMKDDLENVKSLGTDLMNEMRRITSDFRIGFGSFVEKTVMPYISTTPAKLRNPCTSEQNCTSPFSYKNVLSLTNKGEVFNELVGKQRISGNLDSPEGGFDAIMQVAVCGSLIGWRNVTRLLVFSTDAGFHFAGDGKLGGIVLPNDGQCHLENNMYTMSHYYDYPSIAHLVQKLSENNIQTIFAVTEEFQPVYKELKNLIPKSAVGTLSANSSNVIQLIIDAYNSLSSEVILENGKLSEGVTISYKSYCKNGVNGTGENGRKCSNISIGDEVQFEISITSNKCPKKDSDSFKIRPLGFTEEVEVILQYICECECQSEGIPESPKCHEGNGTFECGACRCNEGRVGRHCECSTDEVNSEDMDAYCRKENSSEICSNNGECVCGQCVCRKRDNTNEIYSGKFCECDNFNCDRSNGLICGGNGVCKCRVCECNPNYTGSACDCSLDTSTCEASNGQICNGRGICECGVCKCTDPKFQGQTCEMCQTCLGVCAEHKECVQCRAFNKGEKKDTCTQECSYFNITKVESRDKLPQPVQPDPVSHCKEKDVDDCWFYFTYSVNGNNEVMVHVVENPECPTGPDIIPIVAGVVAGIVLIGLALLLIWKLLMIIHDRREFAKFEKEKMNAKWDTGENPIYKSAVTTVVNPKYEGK
# Integrin beta-1 (Homo sapiens) + Integrin alpha-4 (Homo sapiens), sequence (P13612 whole entry, looked up): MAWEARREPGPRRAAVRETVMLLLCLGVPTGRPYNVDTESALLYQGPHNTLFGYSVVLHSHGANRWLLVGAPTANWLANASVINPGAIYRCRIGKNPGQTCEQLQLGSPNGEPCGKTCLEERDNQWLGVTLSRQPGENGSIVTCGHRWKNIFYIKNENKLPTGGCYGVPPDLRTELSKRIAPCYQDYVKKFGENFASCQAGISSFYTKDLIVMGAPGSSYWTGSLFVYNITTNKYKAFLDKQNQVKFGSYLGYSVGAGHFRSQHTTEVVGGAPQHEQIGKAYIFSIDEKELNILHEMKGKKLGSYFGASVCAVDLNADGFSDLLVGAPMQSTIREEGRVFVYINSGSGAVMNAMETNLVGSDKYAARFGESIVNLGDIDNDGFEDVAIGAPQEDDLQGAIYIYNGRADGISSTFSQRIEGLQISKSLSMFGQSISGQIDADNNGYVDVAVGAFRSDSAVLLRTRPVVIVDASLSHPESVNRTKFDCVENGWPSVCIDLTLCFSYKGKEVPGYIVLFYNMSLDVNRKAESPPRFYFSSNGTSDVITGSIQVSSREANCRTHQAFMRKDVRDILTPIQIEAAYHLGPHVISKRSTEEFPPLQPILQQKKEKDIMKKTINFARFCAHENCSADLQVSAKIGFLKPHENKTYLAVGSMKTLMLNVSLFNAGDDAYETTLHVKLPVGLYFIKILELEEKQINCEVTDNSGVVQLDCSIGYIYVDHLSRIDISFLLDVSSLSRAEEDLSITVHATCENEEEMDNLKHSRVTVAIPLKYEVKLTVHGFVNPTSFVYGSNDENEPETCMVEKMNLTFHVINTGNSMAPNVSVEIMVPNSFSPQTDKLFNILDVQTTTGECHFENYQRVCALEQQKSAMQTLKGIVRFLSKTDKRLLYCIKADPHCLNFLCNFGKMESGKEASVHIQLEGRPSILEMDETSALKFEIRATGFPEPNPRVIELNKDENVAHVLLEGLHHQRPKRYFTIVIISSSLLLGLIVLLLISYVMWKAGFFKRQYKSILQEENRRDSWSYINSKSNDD
# ATP-binding cassette sub-family B member 6 (Homo sapiens), sequence (Q9NP58 whole entry, looked up): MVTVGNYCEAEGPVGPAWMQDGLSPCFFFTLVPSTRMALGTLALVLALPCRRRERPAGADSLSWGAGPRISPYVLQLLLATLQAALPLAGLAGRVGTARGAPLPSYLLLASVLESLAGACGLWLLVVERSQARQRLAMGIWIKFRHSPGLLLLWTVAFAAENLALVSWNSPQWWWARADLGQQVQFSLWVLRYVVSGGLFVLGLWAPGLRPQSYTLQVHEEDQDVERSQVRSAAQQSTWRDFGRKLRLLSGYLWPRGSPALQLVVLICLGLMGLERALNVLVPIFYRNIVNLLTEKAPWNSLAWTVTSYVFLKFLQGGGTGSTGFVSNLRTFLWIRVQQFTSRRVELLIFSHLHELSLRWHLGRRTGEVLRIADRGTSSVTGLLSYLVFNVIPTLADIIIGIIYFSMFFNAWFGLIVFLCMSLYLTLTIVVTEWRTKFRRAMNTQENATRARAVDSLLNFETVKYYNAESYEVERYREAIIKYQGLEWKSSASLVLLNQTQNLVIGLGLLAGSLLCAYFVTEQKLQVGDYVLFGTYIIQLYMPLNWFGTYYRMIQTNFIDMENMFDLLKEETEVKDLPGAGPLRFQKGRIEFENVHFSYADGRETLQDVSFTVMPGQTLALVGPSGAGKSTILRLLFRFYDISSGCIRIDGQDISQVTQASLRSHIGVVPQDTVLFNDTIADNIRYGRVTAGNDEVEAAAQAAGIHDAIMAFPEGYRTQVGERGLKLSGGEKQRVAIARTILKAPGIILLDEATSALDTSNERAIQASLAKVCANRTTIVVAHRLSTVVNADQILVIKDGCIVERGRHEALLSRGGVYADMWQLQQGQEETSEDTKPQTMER
# Beta-2 adrenergic receptor (Homo sapiens), sequence (P07550 whole entry, looked up): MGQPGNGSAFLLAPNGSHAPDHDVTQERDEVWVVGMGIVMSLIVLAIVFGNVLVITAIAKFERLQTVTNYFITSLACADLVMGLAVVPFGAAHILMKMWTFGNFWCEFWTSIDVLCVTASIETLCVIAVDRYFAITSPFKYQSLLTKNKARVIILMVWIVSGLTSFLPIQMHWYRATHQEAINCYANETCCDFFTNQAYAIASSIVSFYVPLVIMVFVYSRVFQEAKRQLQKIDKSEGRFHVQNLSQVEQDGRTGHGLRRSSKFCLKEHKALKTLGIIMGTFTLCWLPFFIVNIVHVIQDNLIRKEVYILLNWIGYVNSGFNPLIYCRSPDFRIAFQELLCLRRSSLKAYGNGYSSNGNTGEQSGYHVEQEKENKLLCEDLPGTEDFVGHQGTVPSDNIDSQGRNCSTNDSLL
# AP-2 complex subunit beta (Homo sapiens), sequence (P63010 whole entry, looked up, the tested form may be a part, one chain of several): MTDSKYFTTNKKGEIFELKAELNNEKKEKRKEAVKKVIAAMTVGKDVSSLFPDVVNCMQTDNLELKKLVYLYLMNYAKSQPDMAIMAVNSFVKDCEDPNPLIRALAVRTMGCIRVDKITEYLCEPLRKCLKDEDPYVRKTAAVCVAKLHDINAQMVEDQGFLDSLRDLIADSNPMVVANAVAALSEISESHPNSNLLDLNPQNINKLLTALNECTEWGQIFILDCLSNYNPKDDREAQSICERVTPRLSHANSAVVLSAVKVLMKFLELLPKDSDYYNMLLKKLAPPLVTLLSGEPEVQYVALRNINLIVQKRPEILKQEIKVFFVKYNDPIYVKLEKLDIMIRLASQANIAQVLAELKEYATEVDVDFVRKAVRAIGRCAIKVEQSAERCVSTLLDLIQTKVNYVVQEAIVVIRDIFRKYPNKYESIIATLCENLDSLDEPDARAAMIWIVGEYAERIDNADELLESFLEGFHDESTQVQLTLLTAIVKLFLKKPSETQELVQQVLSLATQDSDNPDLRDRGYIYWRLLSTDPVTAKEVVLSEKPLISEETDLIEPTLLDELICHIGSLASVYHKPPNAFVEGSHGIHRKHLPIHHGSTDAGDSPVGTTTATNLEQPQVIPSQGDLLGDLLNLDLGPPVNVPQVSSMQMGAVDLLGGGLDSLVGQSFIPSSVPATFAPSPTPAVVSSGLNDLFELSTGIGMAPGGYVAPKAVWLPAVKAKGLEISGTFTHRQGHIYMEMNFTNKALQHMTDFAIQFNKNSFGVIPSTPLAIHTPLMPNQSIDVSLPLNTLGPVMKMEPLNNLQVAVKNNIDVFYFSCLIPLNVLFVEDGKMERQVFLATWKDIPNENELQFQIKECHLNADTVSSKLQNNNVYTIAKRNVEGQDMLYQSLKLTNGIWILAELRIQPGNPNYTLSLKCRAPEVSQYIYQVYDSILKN
# Beta-adrenergic receptor kinase 1 (Homo sapiens), sequence (P25098 whole entry, looked up): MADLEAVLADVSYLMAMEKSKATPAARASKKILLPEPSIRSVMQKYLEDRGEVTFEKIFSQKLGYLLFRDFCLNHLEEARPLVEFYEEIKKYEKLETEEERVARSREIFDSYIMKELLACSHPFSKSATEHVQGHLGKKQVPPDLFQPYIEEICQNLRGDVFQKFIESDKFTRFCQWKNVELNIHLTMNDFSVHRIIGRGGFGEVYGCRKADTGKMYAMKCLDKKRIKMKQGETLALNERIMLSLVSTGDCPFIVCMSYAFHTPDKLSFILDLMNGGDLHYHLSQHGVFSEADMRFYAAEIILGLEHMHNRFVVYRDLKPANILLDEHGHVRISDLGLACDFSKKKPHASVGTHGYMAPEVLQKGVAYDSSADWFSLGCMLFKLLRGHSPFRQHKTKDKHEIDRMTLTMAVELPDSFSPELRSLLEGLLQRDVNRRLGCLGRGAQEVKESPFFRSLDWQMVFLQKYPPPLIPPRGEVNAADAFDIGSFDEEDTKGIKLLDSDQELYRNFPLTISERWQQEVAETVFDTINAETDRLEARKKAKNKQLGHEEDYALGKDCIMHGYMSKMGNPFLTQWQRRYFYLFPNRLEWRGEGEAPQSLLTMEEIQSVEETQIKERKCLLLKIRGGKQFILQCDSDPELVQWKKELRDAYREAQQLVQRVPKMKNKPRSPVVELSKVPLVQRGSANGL
SMILES,percent of DMSO control GFP [1],GFP response vs DMSO [2],percent response of DMSO control [3],GFP response vs DMSO [4],"GFP response, % of DMSO [5]",double positive events [6] [%],vesicle binding response [6],inhibition [7],superoxide response (% of plate) [8],aptamer binding inhibition [9],response [10],inhibition [11],response [12],binding (% of control) [13],efflux inhibition (fraction of control) [14],inhibition [15],differentiation response [16]
CCc1cc2c(=O)c(-c3ccc4c(c3)OCCO4)coc2c(CN2CCCCC2C)c1O (stereo not drawn),103% (inactive),98.6% (inactive),91.8% (inactive),103% (inactive),109% (inactive),63.4,177% (inactive),14.2% (inactive),65.8% (inactive),2% (inactive),-18.8% (inactive),9.88% (inactive),3.99% (inactive),112% (inactive),-0.04 (inactive),-2% (inactive),15.7% (inactive)
CC(=O)[C@H]1CC[C@H]2[C@@H]3C[C@H](C)C4=CC(=O)CC[C@]4(C)[C@H]3[C@@H](O)C[C@]12C,95.9% (inactive),116% (inactive),102% (inactive),86.9% (inactive),92.6% (inactive),63.6,151% (inactive),2.58% (inactive),95.6% (inactive),8% (inactive),-10% (inactive),-0.56% (inactive),2.7% (inactive),108% (inactive),0.09 (inactive),9% (inactive),-2.46% (inactive)
Cc1cccc(C(=O)c2cccc(C)c2)c1,105% (inactive),103% (inactive),109% (inactive),105% (inactive),105% (inactive),56,45.4% (inactive),12% (inactive),104% (inactive),0% (inactive),-8.97% (inactive),-6.55% (inactive),1.1% (inactive),98.7% (inactive),-0.17 (inactive),1% (inactive),-7.57% (inactive)
CCCCOn1c(C)c(C(C)=O)c2c3no[n+]([O-])c3ccc21,101% (inactive),105% (inactive),97.7% (inactive),120% (inactive),99.4% (inactive),59.8,246% (inactive),-12.7% (inactive),106% (inactive),0% (inactive),25.4% (inactive),-10.5% (inactive),5.1% (inactive),94.3% (inactive),-0.1 (inactive),7% (inactive),74.4% (active)
COc1cccc(NC(=O)C2CC(=O)OC23CCOC(C)(C)C3)c1 (stereo not drawn),93.7% (inactive),137% (inactive),95.2% (inactive),80.9% (inactive),94.2% (inactive),58.3,24.9% (inactive),19.1% (inactive),88.5% (inactive),2% (inactive),-4.19% (inactive),0.76% (inactive),-0.08% (inactive),101% (inactive),-0.13 (inactive),9% (inactive),-2.46% (inactive)
CC(C)N(C(=O)Cc1ccccc1[N+](=O)[O-])C(C)C,104% (inactive),96.3% (inactive),102% (inactive),92.2% (inactive),104% (inactive),60.4,240% (inactive),3.67% (inactive),104% (inactive),2% (inactive),-2.55% (inactive),-8.88% (inactive),1.74% (inactive),103% (inactive),-0.13 (inactive),5% (inactive),-26.4% (inactive)
CCC(=O)c1ccc(OCc2ccc(C(=O)OC)cc2)cc1,104% (inactive),104% (inactive),106% (inactive),112% (inactive),98.6% (inactive),54.8,127% (inactive),4.27% (inactive),90.3% (inactive),-1% (inactive),4.9% (inactive),10.4% (inactive),23.8% (active),96.4% (inactive),-0.045 (inactive),10% (inactive),-23.6% (inactive)
COC1CCN(C(=O)c2ccc(OC3CCN(Cc4ccccn4)CC3)cc2)CC1,104% (inactive),109% (inactive),104% (inactive),114% (inactive),110% (inactive),65,133% (inactive),9.13% (inactive),89.2% (inactive),-2% (inactive),-2.71% (inactive),26.3% (inactive),-3.44% (inactive),103% (inactive),-0.17 (inactive),8% (inactive),-2.4% (inactive)
CC(=O)OC[C@H]1O[C@@H](Sc2cccc3cccnc23)[C@H](OC(C)=O)[C@@H](OC(C)=O)[C@H]1OC(C)=O,98.9% (inactive),99.6% (inactive),99% (inactive),117% (inactive),94.6% (inactive),62.5,187% (inactive),-5.38% (inactive),105% (inactive),4% (inactive),-27.5% (inactive),-0.13% (inactive),0.07% (inactive),104% (inactive),0.04 (inactive),-2% (inactive),-5.97% (inactive)
